Screens: PubChem, The Scripps Research Institute Molecular Screening Center
This is a sample that favours compounds with a hit; in the whole collection about 2% have one here.
MBD2 DNA inh: blocks human MBD2 binding to methylated DNA | TR-FRET, MBD2 binding to methylated oligonucleotide | inhibition, % at 4.4 µM | Q9UBB5 | hit rate 0.31% among 370,000; in the data active means inhibition above about 13%
Target sequence (Q9UBB5 whole entry, looked up): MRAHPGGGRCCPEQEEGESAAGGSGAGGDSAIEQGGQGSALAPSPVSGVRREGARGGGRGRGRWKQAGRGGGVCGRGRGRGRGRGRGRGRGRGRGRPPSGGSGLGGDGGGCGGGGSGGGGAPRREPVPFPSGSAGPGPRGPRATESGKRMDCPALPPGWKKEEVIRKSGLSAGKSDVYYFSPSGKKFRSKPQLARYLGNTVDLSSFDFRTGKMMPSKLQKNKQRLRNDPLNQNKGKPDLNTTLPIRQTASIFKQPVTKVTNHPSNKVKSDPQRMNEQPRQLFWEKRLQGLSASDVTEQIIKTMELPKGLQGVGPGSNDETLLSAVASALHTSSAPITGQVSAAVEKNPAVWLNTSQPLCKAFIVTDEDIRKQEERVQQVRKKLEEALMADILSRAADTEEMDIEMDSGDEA
LEDGF integ inh: blocks HIV-1 LEDGF/p75-dependent DNA integration; hit rate 0.64% among 370,000; inhibition, % at 3.7 µM; TR-FRET IN-LEDGF/p75 DNA integration, Eu/Cy5;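 active means inhibition above the screen-wide mean plus 3 SD, cut at about 13% in these data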;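 further: signal is the Cy5 over europium emission ratio at 671 and 618 nm; 0% = plate median of compound wells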
TCR CD3 inh: blocks the human TCR-CD3 interaction | TAMRA-labeled TCR probe fluorescence, biochemical | inhibition, % at 9.4 µM | hit rate 0.37% among 360,000; in the data active means inhibition above about 19%;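 further: recombinant mutant TCR 2C K166C tagged with TAMRA read by polarization; 0% = receptor in buffer alone and 100% = receptor with positive control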
Rin1 Abl inh: blocks binding of human Rin1 to Abl. AID 588664. inhibition, % at 7.35 µM. TR-FRET Rin1/Abl binding, biochemical. hit rate 0.4% among 360,000; in the data active means inhibition above about 5%, passing the limit was not always enough
UHRF1 binding: human UHRF1 methylated DNA binding inhibitors. Q96T88. UHRF1 binding to methylated oligo, TR-FRET. hit rate 0.75% among 370,000. AID 687016. inhibition, % at 4.4 µM; in the data active means inhibition above about 21%;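 further: UHRF1 SRA domain binding a hemimethylated CpG hairpin DNA probe; 0% = median of test compound wells and 100% = reference inhibitor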
Rin1 Abl conf: confirmation of inhibitors of human Rin1-Abl interaction; shares compounds with Rin1 Abl inh; TR-FRET Rin1-Abl binding, purified proteins; inhibition, % at 7.35 µM; hit rate 49% among 1,300
GFP quench: quenches GFP fluorescence, counter-screen for Rin1-Abl inhibitors. inhibition, % at 6.75 µM. AID 602125. hit rate 8.5% among 1,300. inhibitors/quenchers counterscreen. shares compounds with Rin1 Abl inh;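 further: ABL1-eGFP fusion protein alone without its partner RIN1-SBP; 0% = protein with vehicle and 100% = wells lacking protein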
GFP quench DR: GFP fluorescence interference dose response; shares compounds with Rin1 Abl inh; GFP fluorescence interference/quenching counterscreen; IC50, µM; 230 tested, under 10 active; AID 602182; call rule not given here;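 further: ABL1-eGFP fusion protein alone without its RIN1 binding partner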
An asterisk follows results filed as active; x = not tested or not shown. Unless noted, no stated cut-off is given here; in the data, active means inhibition above about 6.5%; inactive means the rest.

SMILES | MBD2 DNA inh | LEDGF integ inh | TCR CD3 inh | Rin1 Abl inh | UHRF1 binding | Rin1 Abl conf | GFP quench | others
N#CCCN(C(=O)COC(=O)c1ccc2c(=O)n3c(nc2c1)CCC3)c1ccccc1 | 3.4 | 1.3 | 2.5 | 12.0* | -0.7 | -0.3 | -0.8
COC(=O)c1ccc(COC(=O)c2ccc(-n3cnnn3)cc2)o1 | -0.2 | 0.0 | 4.4 | 22.9* | -2.5 | 20.3* | -0.8 | GFP quench DR=>67.5
COC(=O)c1cc2c(c3c4cc(F)ccc4n(S(=O)(=O)c4cccc(C)c4)c13)C(=O)N(Cc1ccco1)C2 | -1.9 | 1.6 | 1.4 | x | -1.7 | x | x
Cc1cc(N(C)N)nc(NC(=O)NS(=O)(=O)c2ccccc2Cl)n1 | 1.4 | -0.8 | -0.8 | 0.7 | -1.4 | x | x
CCc1nn(CC(=O)N2CCC(C(N)=O)CC2)c(=O)c2cc3occc3n12 | 1.2 | 2.3 | 4.9 | 11.8* | 0.8 | -0.5 | 0.4
CCN=C1NC(c2ccc(C(F)(F)F)cc2)C(C(=O)OC)=C(C)N1Cc1ccccc1C(F)(F)F (stereo not drawn) | -0.2 | -2.8 | -1.9 | x | 2.2 | x | x
Cc1cc(C)nc(SCC(=O)Nc2ccc(S(=O)(=O)N3CCCCC3)cc2)n1 | 2.4 | 0.1 | 4.2 | 6.3* | 0.2 | 4.4 | -0.4
CCn1c(SCC(=O)Nc2cccc(C)c2)nc2nc3c(cc2c1=O)COC(C)(C)C3 | 0.6 | -1.0 | 2.5 | 7.5* | 2.0 | 12.6* | -0.4
Cc1ccnc(NC(=O)CCC(=O)N(CC(=O)NCCc2ccccc2)c2ccccc2F)c1 | 2.5 | -6.1 | -5.9 | 0.4 | 4.8 | x | x
COc1ccc(-n2nnc3c(=O)n(CC(=O)N4CCCC4)cnc32)cc1 | 3.8 | -5.2 | 1.9 | 5.0* | 2.2 | -1.5 | 0.1
COc1ccc(/C=N/NC(=O)COc2ccc(Cl)cc2Cl)cc1Cn1nc(C)cc1C | -0.8 | -17.1 | 1.8 | 9.4* | 1.8 | 1.1 | 1.4
CC(C)C1Nc2ccc(S(N)(=O)=O)cc2C2C=CCC21 (stereo not drawn) | -1.6 | 0.0 | 0.0 | -0.7 | -5.9 | x | x
CCOC(=O)C1(C)CCCN(C(=O)c2ccc(OC)c(OC)c2)C1 (stereo not drawn) | 1.3 | -1.5 | 1.0 | 0.2 | -2.2 | x | x
Cc1nnc(NCC=Cc2ccccc2)s1 | -7.8 | 3.4 | 5.8 | 1.5 | 0.7 | x | x
CC1=NN(c2ccccc2)C(=O)/C1=C\N(O)c1ccccc1 | -1.3 | 1.7 | -12.2 | -0.3 | -7.8 | x | x
CCOC(=O)[C@]12CCCC=C1N(CCC1=CCCCC1)C(=O)[C@H](CC(=O)N1CCCC1)C2 | -0.1 | 2.3 | 2.1 | x | 0.4 | x | x
COc1ccc(C2C3=C(CC(C)(C)CC3=O)Oc3ncn(CCCn4ccnc4)c(=N)c32)cc1 (stereo not drawn) | 4.3 | -4.3 | -4.0 | 4.5* | 1.1 | 10.3* | 0.1
O=C(NC1CCN(Cc2ccccc2)CC1)c1ccccc1 | -4.0 | -1.6 | 2.4 | 1.5 | -0.6 | x | x
Cc1[nH]c(C)c(S(=O)(=O)N(C)Cc2ccccc2)c1C(=O)N1CCCC1 | -7.9 | 2.5 | 3.8 | -0.7 | -8.9 | x | x
COc1ccc2ncc(S(=O)(=O)c3ccccc3)c(N3CCC4(CC3)OCCO4)c2c1 | -3.8 | 1.2 | -1.7 | 8.2* | 3.4 | 3.9 | 0.6
CCOC(=O)C1CCCN(C(=O)c2cc(C#N)cs2)CC1 (stereo not drawn) | -1.5 | -0.5 | -7.8 | -3.3 | -0.4 | x | x
CCOc1ccc(C(=O)N/N=C(/C)C2C(=O)c3ccccc3C2=O)cc1 | 1.3 | 2.2 | 9.1 | -2.1 | 6.3 | x | x
N#Cc1ccsc1NC(=O)CN1CCN(c2ccc(O)cc2)CC1 | 2.0 | 3.5 | -7.1 | 10.2* | 1.2 | -0.9 | -0.1
O=C(N[C@H](Cc1ccccc1)C(=O)N1CCN(CC(=O)N2CCCC2)CC1)[C@H]1O[C@@H](n2ccc(=O)[nH]c2=O)[C@H](O)[C@@H]1O | 1.5 | -1.7 | 3.0 | x | 0.6 | x | x
CC(=O)NC1=NN(C(C)=O)C(C)(c2ccco2)S1 (stereo not drawn) | 1.8 | -6.3 | -4.8 | 8.7* | 2.8 | -3.2 | 0.6
SMILES | MBD2 DNA inh | LEDGF integ inh | TCR CD3 inh | Rin1 Abl inh | UHRF1 binding | Rin1 Abl conf | GFP quench | others
O=C1c2ccccc2NC(c2ccccc2)N1CCCN1CCOCC1 (stereo not drawn) | -2.2 | 3.0 | 2.0 | 4.4 | 1.0 | x | x
Cc1ccc(C2=NOC(C)(c3nnc(-c4ccncc4)o3)C2)cc1 (stereo not drawn) | 3.4 | -2.2 | 3.2 | 15.5* | 0.9 | 2.1 | 0.0
CCCCC(=O)Nc1ccc(C(=O)N2CCCC(C(=O)OCC)C2)cc1 (stereo not drawn) | -1.9 | 1.4 | -1.4 | 7.3* | -3.8 | 1.6 | 1.4
CCOC(=O)c1cc(OC(C)=O)c2ccc(OC)c(OC)c2c1 | -0.9 | -5.1 | -1.9 | -2.9 | -0.8 | x | x
Cc1ccc(S(=O)(=O)NNC(=O)c2c(O)c3ccccc3[nH]c2=O)cc1 | 3.9 | -2.9 | 15.6 | -2.6 | 5.4 | x | x
COc1cc(/C=N\NC(=O)C2COc3ccccc3O2)cc(OC)c1O (stereo not drawn) | 1.0 | -5.1 | 2.3 | -0.1 | 0.1 | x | x
C#CCOCCOCCOCCNc1nc(N2CCN(C(=O)CCCCCCCCCCNC(=O)[C@H](CCCCN)n3cc(CCCC(=O)O)nn3)CC2)nc(N2CCN(C(=O)CCCCCCCCCCNC(=O)[C@H](CCCN=C(N)N)n3cc(C[C@@H](C)CC)nn3)CC2)n1 | x | x | x | 5.6 | x | x | x
CC1=Nc2ccccc2NC(=O)C1Sc1nnc(C)s1 (stereo not drawn) | 5.8 | 1.6 | 3.0 | 6.4* | 0.8 | 2.6 | 0.7
COc1cccc(/C=N/NC(=O)C(=O)N2CCCCCC2)c1O | -1.7 | -9.0 | -3.5 | -4.0 | -0.5 | x | x
CC(C)N(Cc1ccccc1)C(=O)CN1C(=O)NC(Cc2ccccc2)(c2ccccc2)C1=O (stereo not drawn) | -4.4 | 1.8 | 7.3 | -1.7 | -1.0 | x | x
CC(=O)c1ccc(N(C(=O)c2csnn2)C(C(=O)NC2CCCC2)c2ccccc2)cc1 (stereo not drawn) | 2.9 | 6.9 | -0.4 | 10.6* | 5.1 | 1.6 | -0.3
COc1ccc(Cc2c(-c3ccc(F)cc3)nc3cc(C)c(Br)c(C)n23)c(C)c1 | 0.8 | 4.2 | 1.0 | x | -2.8 | x | x
CCOC1=C2CN(S(=O)(=O)c3ccc(C)cc3)[C@H](c3ccccc3)C[C@@H]2N(S(=O)(=O)c2ccc(C)cc2)[C@H](c2cccs2)C1 | -10.7 | -0.3 | 2.0 | 1.6 | -1.3 | x | x
CCOC(=O)C1=CCN(S(C)(=O)=O)C1c1ccc(C)cc1 (stereo not drawn) | -3.2 | -0.6 | 2.0 | -0.3 | -1.3 | x | x
Cc1cc(C)cc(OCc2nnc(SCC(=O)c3ccc(Br)cc3)o2)c1 | -2.3 | 3.1 | -0.5 | 4.7* | 0.4 | 0.8 | -0.6
Cc1cccc(NC(=O)Oc2ccc(Cl)c3cccnc23)c1 | -0.5 | -4.5 | -1.7 | 3.0 | -1.5 | x | x
COc1cc(CNCc2ccccc2)c(Br)cc1OC1CCCC1 | 7.5 | 4.2 | -1.2 | 8.8* | 6.8 | 5.3 | -1.0
